Calls of active or inactive are those of the source. The calls were made as follows: active = hit-call score of the fitted dose curve at least 0.9, where 1 is the maximum; inactive = score below 0.9.
Tests used:
[1] = molecular target: CCAAT/enhancer-binding protein beta (Homo sapiens) (UniProt P17676); assay: ATG_C_EBP_CIS: Attagene CIS-FACTORIAL HepG2 Assay for human CCAAT/Enhancer Binding Protein (C/EBP) beta (AID 2282927); details: HepG2 Attagene cis-factorial transcription factor reporter; actives raise or lower the signal
How it was run: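 Chemical-treated HepG2 cells (24 h) bearing cis-regulated reporter constructs were processed for total RNA, then reverse transcription, PCR amplification, fluorescent primer extension and fragment analysis; gain- and loss-of-signal were fitted against DMSO.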

[2] = ATG_DR4_LXR_CIS: Attagene CIS-FACTORIAL HepG2 Assay for human Liver X Receptor (LXR), DR4 submotif (AID 2282929); details: HepG2 Attagene DR4 cis-reporter, mRNA transcription; actives raise or lower the signal
How it was run: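 Fluorescence intensity of labelled reporter cDNA fragments, separated by capillary electrophoresis, gives the signal. HepG2 cells bearing cis-regulated reporter constructs were treated 24 h; activity fitted bidirectionally relative to DMSO negative control.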

[3] = ATG_AP_1_CIS: Attagene CIS-FACTORIAL HepG2 Assay for human Activator Protein 1 (AP-1) (AID 2282931); details: HepG2 Attagene cis-factorial AP-1 reporter mRNA; actives raise or lower the signal
How it was run: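 Multiplexed HepG2 reporter assay, 24 h dosing. mRNA induction detected by RT-PCR plus capillary electrophoresis. Activity fitted in both directions against DMSO.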

[4] = ATG_AP_2_CIS: Attagene CIS-FACTORIAL HepG2 Assay for human Activator Protein 2 (AP-2) (AID 2282932); details: HepG2 AP-2 cis-reporter, Attagene transcription factor profiling; actives raise or lower the signal
How it was run: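 Bidirectional curve fitting against DMSO was applied to reporter mRNA signals from HepG2 cells 24 h after dosing. Cis-promoter reporter units, transiently transfected, were read by RT-PCR plus capillary electrophoresis.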

[5] = ATG_BRE_CIS: Attagene CIS-FACTORIAL HepG2 Assay for human Bone Morphogenetic Protein (BMP) Response Element (BRE) (AID 2282933); details: HepG2 BMP response element reporter, Attagene transcription factor profiling; actives raise or lower the signal
How it was run: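 A HepG2 multiplex reporter system measured inducible reporter mRNA 24 h post-dosing. Detection: RT-PCR, 6-FAM primer extension, HpaI digestion, capillary electrophoresis. Activity fitted bidirectionally relative to DMSO.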

[6] = molecular target: Transcription factor E2F1 (Homo sapiens) (UniProt Q01094); assay: ATG_E2F_CIS: Attagene CIS-FACTORIAL HepG2 Assay for human E2F Transcription Factor 1 (AID 2282935); details: HepG2 Attagene cis-reporter, E2F reporter RNA transcripts; actives raise or lower the signal
How it was run: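 Multiplexed cis-reporter assay: HepG2, transient transfection, 24 h dosing, mRNA quantitation by labeled RT-PCR and CE.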

[7] = ATG_E_Box_CIS: Attagene CIS-FACTORIAL HepG2 Assay for human Enhancer Box (E-box) (AID 2282936); details: HepG2 E-box cis-reporter transcription, actives raise or lower the signal
How it was run: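 Multiplexed CIS reporter system in transiently transfected HepG2 cells measures native transcription factor activity. Reporter RNA after 24 h exposure is profiled by RT-PCR-capillary electrophoresis.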

[8] = ATG_M_61_CIS: Attagene CIS-FACTORIAL HepG2 Assay for M61 Transcription Factor (Internal Marker) (AID 2282937); details: HepG2 Attagene CIS-FACTORIAL M61 internal marker reporter; actives raise or lower the signal
How it was run: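 Endogenous transcription factor activity in HepG2 is read through transiently transfected cis-element reporter units. After 24 h dosing, RNA undergoes reverse transcription, PCR and primer extension with 6-FAM before capillary electrophoresis; DMSO-referenced bidirectional fit.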

[9] = ATG_EGR_CIS: Attagene CIS-FACTORIAL HepG2 Assay for human Early Growth Response 1 (EGR1) (AID 2282938); details: HepG2 Attagene CIS-FACTORIAL EGR reporter mRNA; actives raise or lower the signal
How it was run: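 Activity is taken as induction or loss of reporter mRNA versus DMSO, fitted bidirectionally. Transcripts from cis-regulated reporter units in transiently transfected HepG2 were measured after 24 h by RT-PCR with capillary electrophoresis.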

[10] = ATG_M_19_CIS: Attagene CIS-FACTORIAL HepG2 Assay for M19 Transcription Factor (Internal Marker) (AID 2282939); details: HepG2 Attagene CIS-FACTORIAL M19 internal marker reporter; actives raise or lower the signal
How it was run: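 Chemical-treated HepG2 (24 h) with MRTU constructs; reporter transcripts detected by fluorescent RT-PCR fragment analysis on capillary electrophoresis. Internal background marker, DMSO as baseline.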

[11] = ATG_Ets_CIS: Attagene CIS-FACTORIAL HepG2 Assay for human Erythroblast Transformation Specific (ETS) (AID 2282941); details: HepG2 ETS cis-reporter transcription, actives raise or lower the signal
How it was run: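 HepG2 cells transfected with multiple cis-regulated reporter units measuring endogenous ETS-driven transcription, 24 h after dosing. Reporter mRNA quantified by RT-PCR with capillary electrophoresis; bidirectional fit relative to DMSO.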

[12] = molecular target: Hepatocyte nuclear factor 3-beta (Homo sapiens) (UniProt Q9Y261); assay: ATG_FoxA2_CIS: Attagene CIS-FACTORIAL HepG2 Assay for human Forkhead box A2 (FOXA2) (AID 2282942); details: HepG2 cis-reporter transcription factor activity, 24 h; actives raise or lower the signal
How it was run: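 Reporter transcript induction is measured by fluorescence after capillary electrophoresis of RT-PCR products from HepG2 cells exposed 24 h. Cis-regulated reporter units report endogenous factor activity; curves fitted both directions against DMSO.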

[13] = ATG_FoxO_CIS: Attagene CIS-FACTORIAL HepG2 Assay for human Forkhead box O (FoxO) (AID 2282943); details: HepG2 Attagene cis-reporter, FoxO element, mRNA; actives raise or lower the signal
How it was run: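 24 h chemical exposure, HepG2 with transient cis-MRTU transfection. RNA extraction, oligo(dT) RT, reporter-specific PCR, primer-extension labelling, HpaI digestion, CE fragment analysis; bidirectional fit, DMSO baseline.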

[14] = ATG_GATA_CIS: Attagene CIS-FACTORIAL HepG2 Assay for human GATA Binding Protein (AID 2282944); details: HepG2 GATA cis-element reporter, Attagene multiplex mRNA; actives raise or lower the signal
How it was run: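 Transfected cis-reporter HepG2 cells were treated with chemicals for 24 hours. Total RNA was then converted to cDNA, amplified with reporter-specific primers and analysed by fluorescent capillary electrophoresis, using DMSO-treated wells as baseline.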

[15] = ATG_GLI_CIS: Attagene CIS-FACTORIAL HepG2 Assay for human Zinc Finger Protein GLI1 (AID 2282945); details: HepG2, Attagene cis-factorial reporter mRNA, GLI element; actives raise or lower the signal
How it was run: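 HepG2 cells transiently transfected with cis-promoter multiplexed reporter units report endogenous transcription factor activity. After 24 h chemical exposure, reporter mRNA was quantified by RT-PCR, 6-FAM labelling, HpaI digestion and capillary electrophoresis, with bidirectional fitting against DMSO.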

[16] = ATG_CMV_CIS: Attagene CIS-FACTORIAL HepG2 Assay for human CMV (Internal Marker) (AID 2282928); details: HepG2 CMV promoter reporter, transcription factor profiling; actives raise or lower the signal;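 also: endpoint acts as a background internal control marker rather than a target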
How it was run: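 CMV internal-marker background readout in transiently transfected HepG2 cells bearing cis-regulated reporter units. Reporter mRNA is measured 24 h after dosing by RT-PCR and capillary electrophoresis, with bidirectional fitting against DMSO.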

[17] = molecular target: Aryl hydrocarbon receptor (Homo sapiens) (UniProt P35869); assay: ATG_Ahr_CIS: Attagene CIS-FACTORIAL HepG2 Assay for human Aryl Hydrocarbon Receptor (Ahr) (AID 2282930); details: HepG2 AhR cis-factorial reporter transcription; actives raise or lower the signal
How it was run: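 Following 24 h of chemical dosing, transfected HepG2 liver cells with cis-driven reporter units were lysed for RNA; reporter mRNA was quantified via RT-PCR and capillary electrophoresis, and responses fitted bidirectionally from DMSO.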

[18] = ATG_ERE_CIS: Attagene CIS-FACTORIAL HepG2 Assay for Estrogen Response Element (ERE) (AID 2282940); details: HepG2 ERE cis-reporter, Attagene RNA transcript; actives raise or lower the signal
How it was run: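 Human liver cells (HepG2) bearing transiently transfected, promoter-regulated reporter units were exposed 24 h. Reporter mRNA induction was detected by capillary electrophoresis of labelled RT-PCR products and fitted bidirectionally to DMSO.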

[19] = molecular target: Retinoic acid receptor alpha (Homo sapiens) (UniProt P10276); assay: ATG_DR5_RAR_CIS: Attagene CIS-FACTORIAL HepG2 Assay for human Retinoic Acid Receptor Alpha (RARE), DR5 submotif (AID 2282934); details: HepG2 Attagene cis-factorial RARE DR5 reporter, mRNA; actives raise or lower the signal
How it was run: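 Transfected HepG2 reporter cells are exposed to chemicals for 24 h. Then RNA is extracted and the DR5 element reporter transcript is measured by RT-PCR and capillary electrophoresis, with bidirectional curve fitting relative to DMSO.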

Measured: AC50

Aryl hydrocarbon receptor (Homo sapiens), sequence (P35869 whole entry, looked up): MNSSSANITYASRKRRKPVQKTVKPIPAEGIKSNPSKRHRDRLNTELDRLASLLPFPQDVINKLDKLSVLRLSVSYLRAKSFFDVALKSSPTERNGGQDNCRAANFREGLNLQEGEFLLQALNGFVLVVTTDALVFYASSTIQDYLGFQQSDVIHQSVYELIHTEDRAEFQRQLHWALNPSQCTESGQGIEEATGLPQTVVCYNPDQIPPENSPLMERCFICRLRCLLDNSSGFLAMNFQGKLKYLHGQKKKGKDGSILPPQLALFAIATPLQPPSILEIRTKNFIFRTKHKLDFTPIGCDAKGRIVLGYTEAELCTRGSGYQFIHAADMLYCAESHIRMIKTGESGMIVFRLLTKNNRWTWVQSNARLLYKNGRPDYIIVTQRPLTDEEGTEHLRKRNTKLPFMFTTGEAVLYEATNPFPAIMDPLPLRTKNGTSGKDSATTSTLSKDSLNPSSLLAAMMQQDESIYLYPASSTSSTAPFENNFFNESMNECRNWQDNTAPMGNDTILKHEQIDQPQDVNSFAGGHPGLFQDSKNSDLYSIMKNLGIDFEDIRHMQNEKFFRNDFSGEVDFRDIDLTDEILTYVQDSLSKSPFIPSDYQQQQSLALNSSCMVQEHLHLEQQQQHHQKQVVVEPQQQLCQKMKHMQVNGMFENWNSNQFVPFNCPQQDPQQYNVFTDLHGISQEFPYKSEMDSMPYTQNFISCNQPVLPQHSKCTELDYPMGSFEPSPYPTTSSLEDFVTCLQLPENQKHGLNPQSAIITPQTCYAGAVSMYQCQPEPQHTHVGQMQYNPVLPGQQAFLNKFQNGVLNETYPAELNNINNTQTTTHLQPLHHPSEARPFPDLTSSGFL
Hepatocyte nuclear factor 3-beta (Homo sapiens), sequence (Q9Y261 whole entry, looked up): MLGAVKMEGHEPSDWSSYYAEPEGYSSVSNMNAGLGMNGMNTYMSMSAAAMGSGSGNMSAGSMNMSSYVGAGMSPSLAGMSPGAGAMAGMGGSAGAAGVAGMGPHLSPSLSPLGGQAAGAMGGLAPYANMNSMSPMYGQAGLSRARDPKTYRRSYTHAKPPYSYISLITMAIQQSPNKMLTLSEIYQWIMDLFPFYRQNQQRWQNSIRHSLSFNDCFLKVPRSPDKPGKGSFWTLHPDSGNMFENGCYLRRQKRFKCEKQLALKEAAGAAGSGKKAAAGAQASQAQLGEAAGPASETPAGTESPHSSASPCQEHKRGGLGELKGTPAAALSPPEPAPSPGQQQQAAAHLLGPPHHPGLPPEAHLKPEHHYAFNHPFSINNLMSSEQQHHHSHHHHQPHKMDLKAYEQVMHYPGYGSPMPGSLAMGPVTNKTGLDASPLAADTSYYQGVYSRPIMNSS
Transcription factor E2F1 (Homo sapiens), sequence (Q01094 whole entry, looked up): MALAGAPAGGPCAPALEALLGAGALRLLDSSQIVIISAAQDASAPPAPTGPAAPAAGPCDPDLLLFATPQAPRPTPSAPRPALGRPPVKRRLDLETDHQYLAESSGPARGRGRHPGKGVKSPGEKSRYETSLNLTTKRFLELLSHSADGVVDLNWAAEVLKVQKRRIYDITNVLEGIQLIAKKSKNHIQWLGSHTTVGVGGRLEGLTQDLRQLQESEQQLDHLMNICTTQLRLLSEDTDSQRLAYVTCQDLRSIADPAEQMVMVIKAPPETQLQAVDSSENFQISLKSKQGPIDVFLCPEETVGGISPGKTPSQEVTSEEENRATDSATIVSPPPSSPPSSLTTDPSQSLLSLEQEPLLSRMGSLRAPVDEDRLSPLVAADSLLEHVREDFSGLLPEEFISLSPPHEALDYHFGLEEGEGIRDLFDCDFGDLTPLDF
CCAAT/enhancer-binding protein beta (Homo sapiens), sequence (P17676 whole entry, looked up, the tested form may be a part): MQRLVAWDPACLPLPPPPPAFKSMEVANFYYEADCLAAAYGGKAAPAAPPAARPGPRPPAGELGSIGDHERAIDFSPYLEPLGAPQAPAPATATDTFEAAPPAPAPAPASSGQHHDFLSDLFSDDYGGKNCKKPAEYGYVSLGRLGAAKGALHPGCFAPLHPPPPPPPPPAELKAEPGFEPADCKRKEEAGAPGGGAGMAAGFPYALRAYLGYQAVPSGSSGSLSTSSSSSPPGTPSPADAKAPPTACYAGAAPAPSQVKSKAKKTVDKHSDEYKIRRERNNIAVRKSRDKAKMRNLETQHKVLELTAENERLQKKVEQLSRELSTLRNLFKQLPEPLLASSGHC
Retinoic acid receptor alpha (Homo sapiens), sequence (P10276 whole entry, looked up): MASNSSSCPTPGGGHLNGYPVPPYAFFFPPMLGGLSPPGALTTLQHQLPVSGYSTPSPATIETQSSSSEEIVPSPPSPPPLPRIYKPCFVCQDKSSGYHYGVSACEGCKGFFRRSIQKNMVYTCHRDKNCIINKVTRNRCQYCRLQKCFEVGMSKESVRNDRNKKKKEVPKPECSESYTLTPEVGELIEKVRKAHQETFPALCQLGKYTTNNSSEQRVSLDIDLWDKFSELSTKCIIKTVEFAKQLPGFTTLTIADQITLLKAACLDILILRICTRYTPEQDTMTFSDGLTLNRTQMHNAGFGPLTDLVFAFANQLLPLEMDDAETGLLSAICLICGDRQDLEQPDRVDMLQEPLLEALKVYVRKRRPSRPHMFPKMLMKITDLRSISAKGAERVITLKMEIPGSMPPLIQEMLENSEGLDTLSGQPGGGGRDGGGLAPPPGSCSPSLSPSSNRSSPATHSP

COC(=O)OC
not listed: [16] | [17] | [18] | [19]
inactive: all other assays above

CC(c1cc2ccccc2s1)N(O)C(N)=O (centres undefined)
active: [17] 38.2 µM
not listed: [19]
inactive: all other assays above

CCCC(=O)c1cc(O)c(O)cc1O
not listed: [7] | [19]
inactive: all other assays above

FC1(F)C(F)(F)C(F)(F)C2(F)C(F)(C1(F)F)C(F)(F)C(F)(F)C1(F)C(F)(F)C(F)(F)C(F)(F)C(F)(F)C12F (centres undefined)
not listed: [3] | [18] | [19]
inactive: all other assays above

CC(=O)OCCOC(C)=O
not listed: [7] | [19]
inactive: all other assays above

O=C[C@@H](O)[C@H](O)[C@H](O)CO
not listed: [4] | [18] | [19]
inactive: all other assays above

CCCCNC(=O)NS(=O)(=O)c1ccc(N)cc1
not listed: [18] | [19]
inactive: all other assays above

COc1ccc(Nc2ccccc2)c(C)c1
active: [16] 100 µM | [2] 46 µM | [3] 139 µM | [5] 149 µM | [18] 19.6 µM
not listed: [12] | [19]
inactive: all other assays above

COC(C)CCO (centres undefined)
active: [3] 42.4 µM
not listed: [5] | [13] | [18] | [19]
inactive: all other assays above

Clc1cccc(Cl)n1
not listed: [10] | [12] | [19]
inactive: all other assays above

CC1CCC(C(C)(C)O)CC1 (centres undefined)
not listed: [5] | [18] | [19]
inactive: all other assays above

Cc1ccc2sc3cccc(C)c3c2c1
not listed: [10] | [19]
inactive: all other assays above

CCCCNC(=O)NS(=O)(=O)c1ccc(C)cc1
not listed: [7] | [12] | [18] | [19]
inactive: all other assays above

COC(=O)C1=C(C)NC(C)=C(C(=O)OCCN(C)Cc2ccccc2)C1c1cccc([N+](=O)[O-])c1 (centres undefined)
active: [1] 15.5 µM | [2] 8.22 µM | [4] 26.5 µM | [5] 17.9 µM | [6] 25 µM | [7] 19.4 µM | [15] 99.5 µM
not listed: [10] | [19]
inactive: all other assays above

CCCCCCCCCCCCCCCCCC(=O)OCC(CC)CCCC (centres undefined)
not listed: [18]
inactive: all other assays above

Fc1c(F)c(F)c(Br)c(F)c1F
not listed: [4] | [18]
inactive: all other assays above

COc1ccc(O)cc1
not listed: [18] | [19]
inactive: all other assays above

CCCCCCCCCCCCCOS(=O)(=O)O
not listed: [4] | [12] | [18] | [19]
inactive: all other assays above

C[C@]12CC[C@H]3[C@@H](CCC4=CC(=O)CC[C@@]43C)[C@@H]1CC[C@@H]2C(=O)CO
active: [9] 55.9 µM | [18] 0.635 µM
not listed: [4] | [5] | [19]
inactive: all other assays above

Cc1c(N(C)C)c(=O)n(-c2ccccc2)n1C
active: [17] 64.9 µM
not listed: [19]
inactive: all other assays above

CC(=O)/C=C/C1=C(C)CCCC1(C)C
not listed: [13] | [19]
inactive: all other assays above

CC(CC(C)(C)C)CC(C)(C)CC(C)(C)C (centres undefined)
not listed: [13] | [16] | [18] | [19]
inactive: all other assays above

O=C1NC(=O)c2ccccc21
not listed: [7] | [13] | [18] | [19]
inactive: all other assays above

CCCCCC(CO)CCC (centres undefined)
not listed: [18] | [19]
inactive: all other assays above

CN(C)c1ccc(O)c2c1C[C@H]1C[C@H]3[C@H](N(C)C)C(=O)C(C(N)=O)=C(O)[C@@]3(O)C(=O)C1=C2O
not listed: [12] | [13] | [19]
inactive: all other assays above

OCCOCCOCCOCCO
active: [17] 40.5 µM
not listed: [11] | [19]
inactive: all other assays above

CC1CC(OC(=O)c2ccccc2O)CC(C)(C)C1 (centres undefined)
active: [16] 100 µM | [3] 69.4 µM
not listed: [5] | [18]
inactive: all other assays above
